The results in this text go back to PubChem BioAssay AID1861 (The Scripps Research Institute Molecular Screening Center, 2009).

The structures appear in SMILES notation. Screen size: about 290,000 compounds; about 3,100 (1.1%) were called active. Only a selection was taken, and actives are over-represented in it overall. A number with no mark means an inactive call. Cut-off read from the data, not from the text of the source: active = inhibition above about 16% (passing the limit was not always enough); inactive = the rest.

Sequence of Neuropeptides B/W receptor type 1 (Homo sapiens) (P48145 whole entry, looked up): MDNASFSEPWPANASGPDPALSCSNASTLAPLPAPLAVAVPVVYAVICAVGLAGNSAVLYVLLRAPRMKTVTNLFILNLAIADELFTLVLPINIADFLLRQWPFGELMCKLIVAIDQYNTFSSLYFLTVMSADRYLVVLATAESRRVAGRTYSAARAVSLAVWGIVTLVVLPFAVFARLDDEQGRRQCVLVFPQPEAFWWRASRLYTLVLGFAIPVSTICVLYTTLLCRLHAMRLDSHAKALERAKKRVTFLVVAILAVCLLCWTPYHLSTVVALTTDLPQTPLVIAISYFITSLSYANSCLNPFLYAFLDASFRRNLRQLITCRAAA

The test concerns the target Neuropeptides B/W receptor type 1 (Homo sapiens) (UniProt P48145). As to the kind of experiment: GPR7 receptor antagonists, primary screen, cell-based, fluorescence, single concentration (AID 1861).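 Note: cells stimulated with the agonist NPW; 0% = agonist with vehicle and 100% = vehicle without agonist.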 Conditions: GPR7-expressing cells, fluorescence antagonist assay; at 4.4 µM; active compounds read high.
On to `O=C1c2ccccc2C(=O)N1CCC(c1ccccc1)c1ccco1` (stereo unspecified), for which the inhibition is -19.2%.

As for `O=C(NC(Nc1nc2ccc([N+](=O)[O-])cc2s1)(C(F)(F)F)C(F)(F)F)c1ccccc1`, the inhibition is 27.1% (active).

For `CCN1CCN(c2ccc(S(=O)(=O)N3CCCCC3)cc2NC(=O)Cc2c(Cl)cccc2Cl)CC1`, the inhibition is 1.74%.

For the compound `CCOc1ccc(NC(=O)CCNC(=O)c2ccc(Br)cc2)cc1`, the inhibition was -13.4%.

For `COc1ccc(C(C(=O)NC2CCCCC2)N(C(=O)Cc2c[nH]c3ccccc23)c2ccccc2)cc1OC` (stereo unspecified), the inhibition is -5.99%.

In the case of `COCCN(Cc1cc2cc3c(cc2nc1Cl)OCO3)C(=O)c1cccc(C)c1`, the inhibition was 21.6% (active).

Regarding `CC1=CCC2C(=O)N(c3cccc(C(=O)NC(C)c4ccccc4)c3)C(=O)C2C1` (stereo unspecified), the inhibition is 0.74%.

Turning to `CCOC(=O)C1=C(C)NC(=S)NC1c1cccs1` (stereo unspecified), the inhibition is -3.11%.

Regarding `Cc1ccc(C(=O)OCC(=O)NC(=O)Cc2ccccc2)c(O)c1`, the inhibition is -16.1%.

Regarding `O=C1c2ccccc2S(=O)(=O)N1CC(O)Cn1c2ccccc2c2ccccc21` (stereo unspecified), the inhibition was 27.4%.

Regarding `CC(=O)Oc1ccc2c(=O)oc(-c3ccc([N+](=O)[O-])cc3)nc2c1`, the inhibition was -20.8%.

In the case of `Cc1cccc(Oc2c([N+](=O)[O-])c(=O)n(C)c3ccccc23)c1`, the inhibition is -3.17%.

For the compound `C=CCC1(CC=C)CCCN1C(=O)c1cc(COc2ccc(-n3cncn3)cc2)on1`, the inhibition was 29.1% (active).

As for `CC1(c2ccc(Cl)cc2)NC(=O)N(CC(=O)c2ccc3c(c2)OCO3)C1=O` (stereo unspecified), the inhibition is -6.7%.

Regarding `Cc1cc(NC(=O)Nc2c[nH]c(=O)[nH]c2=O)ccc1Br`, the inhibition was -12.8%.

`C=CS(=O)c1sc(Cl)c(N2CCOCC2)c1[N+](=O)[O-]` (stereo unspecified): the inhibition is 3.73%.

Take `O=C(c1ccc(Cl)cc1)c1cnc(Nc2ccccc2)s1`: the inhibition was 7.11%.

In the case of `Cc1ccc(Cl)c(NC(=O)CN2CCN(C=O)CC2)c1`, the inhibition is 2.68%.

Turning to `Cc1cccc(NC(=O)c2ccc3nsnc3c2)c1C`, the inhibition was 4.08%.

Consider `CCN(CC)S(=O)(=O)c1ccc(NC(=O)c2cnc(C)cn2)cc1`, for which the inhibition was -18.4%.

Regarding `COc1ccc(N2C(=O)c3ccccc3NC2c2ccc(OC)c(CN3CCOCC3)c2)cc1` (stereo unspecified), the inhibition was -11.4%.

On to `N=c1c2c(-c3ccccc3)c(-c3ccccc3)oc2ncn1Cc1ccco1`, for which the inhibition is -7.33%.

Regarding `COc1ccc(NC(=O)CCCC2CCCCC2)c(OC)c1`, the inhibition is 14.9%.

As to `O=C(Nc1ccc(Br)cc1F)C1CC(=O)N(C2CCCCC2)C1` (stereo unspecified), the inhibition was -3.95%.

In the case of `COc1ccc(C(CNCC(=O)Nc2ccccc2F)N(C)C)cc1` (stereo unspecified), the inhibition is 0.06%.

`Cc1cc(C)cc(N(CC(=O)NCCSCc2ccco2)S(C)(=O)=O)c1`: the inhibition is -3.97%.

As for `CCOc1ccc(Cn2nnc(C(=O)NCc3ccccc3)c2N)cc1`, the inhibition was 35.9% (active).

Take `COc1ccc2c(c1)c(C(=O)N/N=C/c1cccs1)c(C)n2C`: the inhibition was -1.8%.

Take `Cc1ccccc1/C=C\c1nc(O)c([N+](=O)[O-])c(=O)[nH]1`: the inhibition is -0.51%.

Consider `CCc1ccc(N(C(=O)c2csnn2)C(C(=O)NC2CCCCC2)c2ccncc2)cc1` (stereo unspecified), for which the inhibition was 22.7% (active).

As to `O=C(c1ccccc1)N1CCC(CC2CC(c3ccc(Cl)cc3)=NO2)(C(=O)NCC2CCCCC2)CC1` (stereo unspecified), the inhibition is -2.72%.

`N#CC1=C(SCc2ccccc2)NC(=O)C(C#N)C12CCCC2` (stereo unspecified): the inhibition was -8.17%.

In the case of `CN1CCN(c2ccccc2NC(=O)COc2ccc(C3CCCCC3)cc2)CC1`, the inhibition is -0.24%.

For the compound `Cc1ccc2c(=O)oc(N(C)C)nc2c1`, the inhibition was 9.69%.

On to `COc1ccccc1C(=O)OCC(=O)NCCNC(=O)COC(=O)c1ccccc1OC`, for which the inhibition was 1.57%.

Regarding `O=C(O)c1ccc(NC(=O)c2ccc(COc3ccc(Cl)cc3)o2)cc1`, the inhibition is 15.6%.

Consider `COC(=O)c1ccc(N2CCOCC2)c(NC(=O)c2ccc3c(c2)OCCO3)c1`, for which the inhibition is -10.5%.

As for `COc1ccc(C2C=C(c3ccc(Br)cc3)Nc3nc(NS(C)(=O)=O)nn32)cc1` (stereo unspecified), the inhibition was 15%.

On to `CN(C)c1nc(=Nc2cccc(Cl)c2)ss1`, for which the inhibition is -8.61%.

`CC(C)(C)C(=O)CN1C2=NCCN2c2ccccc21`: the inhibition was -10.1%.

Turning to `Cc1ccc(SCc2cc(=O)[nH]c(N3CCCCC3)n2)cc1`, the inhibition was 25.9% (active).

In the case of `COc1ccc(NC(=S)N2CCc3cc(OC)c(OC)cc3C2)cc1`, the inhibition is 2.63%.

Regarding `O=C(Nc1nc(-c2ccncc2)cs1)C1COc2ccccc2O1` (stereo unspecified), the inhibition is -9.64%.

Consider `CCN1/C(=C/c2ccc3ccc(C)cc3[n+]2CC)Sc2ccccc21`, for which the inhibition is 38.4% (active).

In the case of `CC1(C)CC(CNCCC(c2ccc(F)cc2)c2ccco2)CCO1` (stereo unspecified), the inhibition was 27.9% (active).

`Cc1ccc(S(=O)(=O)n2cnc3ccccc32)c(C)c1`: the inhibition is 35.5% (active).

For `NS(=O)(=O)c1cccc(NC(=O)CSc2nc3ccccc3n2-c2ccccc2)c1`, the inhibition is 0.27%.

`O.O.O.O=S(=O)([O-])OC[C@H]1O[C@@H](O[C@]2(COS(=O)(=O)[O-])O[C@H](OS(=O)(=O)[O-])[C@@H](OS(=O)(=O)[O-])[C@@H]2OS(=O)(=O)[O-])[C@H](OS(=O)(=O)[O-])[C@@H](OS(=O)(=O)[O-])[C@@H]1OS(=O)(=O)[O-].[Al]`: the inhibition is -11%.

As to `O=C(CCc1ccccc1)Nc1ccc(NC(=O)C2CC2)nc1`, the inhibition is 34% (active).

With `O=C(Nc1nc2ccc([N+](=O)[O-])cc2s1)c1ccc(S(=O)(=O)N2CCCc3ccccc32)cc1`, the inhibition was -16.1%.

As for `COc1ccccc1NC(=O)CSc1nc2sc3c(c2c(=O)n1-c1ccccc1)CCN(C)C3`, the inhibition is 4.04%.

In the case of `Cc1ccc(O)c(NC(=S)NC(=O)COc2ccc(Br)cc2)c1`, the inhibition is 89.1% (active).

Take `C=CCn1c(CNS(=O)(=O)c2ccc(Br)cc2)nnc1SC`: the inhibition was -2.9%.

On to `COc1ccc(C(=O)N2CCCC(C(=O)c3ccccc3OC)C2)cc1OC` (stereo unspecified), for which the inhibition was -2.49%.

Regarding `C[C@@H]1C[C@@H]2O[C@H]2/C=C\C=C\C(=O)Cc2c(Cl)c(O)cc(O)c2C(=O)O1`, the inhibition was -17.8%.

As to `O=C(NCc1ccc2c(c1)OCO2)C(=O)NCC1OCCN1S(=O)(=O)c1ccc(F)cc1` (stereo unspecified), the inhibition is -11.7%.

As to `CN(C)S(=O)(=O)N1CCC(Oc2cccc(C(=O)NCCCC3CCCC3)c2)CC1`, the inhibition is 34.4% (active).

Take `COCCCNC(=S)N1CCN(c2nc(-c3cccc(OC)c3)cs2)CC1`: the inhibition is 42.1% (active).

Take `O=C(CN1CCN(C(=S)NC2CCCC2)CC1)Nc1ccc(Oc2ccccc2)cc1`: the inhibition is 22.4% (active).

On to `N#CCOc1ccc(C2=NO[C@@H]3[C@@H]4C[C@@H]([C@H]5C(=O)N(c6ccc7c(c6)OCO7)C(=O)[C@@H]45)[C@H]23)cc1`, for which the inhibition is 4.89%.

Take `CSc1ccccc1NC(=O)CN(C)CC(=O)Nc1ccc(Cl)cc1[N+](=O)[O-]`: the inhibition is 12.5%.
